Results filed as inconclusive are left out. The source made the active and inactive calls. Unless noted, calls come from the whole dose curve; as a rule, active = well fitted curve in the direction sought with a large enough effect in the repeat runs; inconclusive = weak or mixed curves; inactive = no such curve, though single readings can be large; an effect the other way counts as inactive or inconclusive.
What was measured:
[1] = qHTS assay for small molecule agonists of the p53 signaling pathway (AID 651631; calls by dose curve; note: nearly all actives have a fitted effect of over 15% in size)
How it was run: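 p53RE-bla HCT-116 cells; compounds 16 h, 37 °C; LiveBLAzer B/G FRET substrate 2 h RT; fluorescence intensity read-out, qHTS format.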

[2] = qHTS assay for small molecules that induce genotoxicity in human embryonic kidney cells expressing luciferase-tagged ATAD5 (AID 651632); note: nearly all actives have a fitted effect of over 15% in size
How it was run: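 Luminescent reporter readout, HEK293T ATAD5-luc line: 16 hr drug exposure (37C, 5% CO2) followed by Amplite, 30 min RT.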

[3] = qHTS assay for small molecule agonists of the p53 signaling pathway - cell viability (AID 651633; calls by dose curve;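 note: p53RE-bla HCT reporter cells with a stable beta-lactamase p53 reporter; series mostly up to about 83 µM; nearly all actives have a fitted effect of over 30% in size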)
How it was run: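 p53RE-bla cells, seeded at 4,000 per well and rested 5 h at 37 C/5% CO2, received compounds in DMSO for 16 h at 37 C. CellTiter-Glo was then added, and luminescence was read after 30 min at room temperature to gauge cytotoxicity.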

[4] = qHTS assay for small molecules that induce genotoxicity in human embryonic kidney cells expressing luciferase-tagged ATAD5 - cell viability (AID 651634; calls by dose curve; note: nearly all actives have a fitted effect of over 25% in size)
How it was run: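 Viability read: CellTiter-Fluor fluorescence, 30 min at 37C. Cells: HEK293T, luciferase-tagged ATAD5. Exposure: 15.5 hr, 37C, 5% CO2, compound or DMSO vehicle.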

[5] = qHTS assay for small molecule disruptors of the mitochondrial membrane potential - cell viability (AID 720634; calls by dose curve;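 note: human HepG2 liver cancer cells; series mostly up to about 83 µM; nearly all actives have a fitted effect of over 20% in size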)
How it was run: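 HepG2, 1 hr compound, 37 C. ATP luminescence via CellTiter-Glo, 30 min RT, same well as m-MPI.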

[6] = qHTS assay for small molecule disruptors of the mitochondrial membrane potential (AID 720635)
How it was run: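 HepG2 cells (2,000/well) attached overnight at 37C, then took compound for 1 hr at 37C, 5% CO2. Mito-MPS dye was added for 30 min; fluorescence was read at 490/535 nm (monomers) and 540/590 nm (aggregates).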

[7] = qHTS assay to test for compound auto fluorescence at 590 nm (red) in HepG2 cells (AID 720674)
How it was run: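 Intrinsic compound fluorescence in the red window (Ex/Em 540/590 nm) is measured in attached HepG2 cells exposed for 1 hr, DMSO vehicle as baseline, benchmarked to Rose Bengal sodium.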

[8] = qHTS assay to test for compound auto fluorescence at 535 nm (green) in HepG2 cells (AID 720675)
[9] = qHTS assay to test for compound auto fluorescence at 460 nm (blue) in HEK293 cells (AID 720678)
How it was run: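 After cell attachment (4-5 hr, 37C), compounds were pinned onto HEK293 monolayers in 10% dialyzed FBS medium. The blue channel (405/460 nm) was read following overnight culture. Equivalency was calculated against triamterene.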

[10] = qHTS assay to test for compound auto fluorescence at 590 nm (red) in HEK293 cells (AID 720679)
How it was run: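 Plates of HEK293 cells (10% dialyzed FBS) are treated with 23 nL compound or DMSO vehicle after a 4-5 hr attachment period, incubated overnight at 37C, and read for red fluorescence at 540/590nm.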
% is set by controls: 0 for no effect and ±100 for the full control effect.

FC(F)(F)C(F)(F)C(F)(F)C(F)(F)C(F)(F)C(F)(F)C(F)(F)C(F)(F)C(F)(F)C(F)(F)F
inactive: activation [1] -5.47% [at 8.3 µM] | activation [2] 3.4% [at 8.08 µM] | activity change, negative = cytotoxicity [3] -19.5% [at 8.08 µM] | activity, negative = cytotoxicity [4] 13.6% [at 8.08 µM] | activity change, negative = cytotoxicity [5] 3.63% [at 8.08 µM] | ratio activity, negative = MMP loss [6] 21.5% [at 8.08 µM] | fluorescence, relative to Rose Bengal [7] 0.158% [at 9.17 µM] | fluorescence, % of fluorescein control [8] -0.0906% [at 9.17 µM] | fluorescence, % of triamterene [9] -0.0034% [at 9.17 µM] | fluorescence, % of fluorescent control [10] -0.155% [at 9.17 µM]

CC(C)CCCCCCN
inactive: Potency [1] | Potency [2] | Potency [3] | Potency [4] | Potency [5] | Potency [6] | outcome [7] | outcome [8] | Potency [9] | outcome [10]

C[N+](C)(C)CC[N+]1(C)Cc2c(Cl)c(Cl)c(Cl)c(Cl)c2C1
inactive: Potency [1] | Potency [2] | Potency [3] | Potency [4] | Potency [5] | Potency [6] | outcome [7] | outcome [8] | Potency [9] | outcome [10]

CCCCCCCCCCCCI
inactive: Potency [1] | Potency [2] | Potency [3] | Potency [4] | Potency [5] | Potency [6] | outcome [7] | outcome [8] | Potency [9] | outcome [10]

CC(O)CN(CCCN(C)C)CCCN(C)C (stereo not given)
inactive: Potency [1] | Potency [2] | Potency [3] | Potency [4] | Potency [5] | Potency [6] | outcome [7] | outcome [8] | Potency [9] | outcome [10]

CC12CCC(CC1=O)C2(C)C (stereo not given)
inactive: Potency [1] | Potency [2] | Potency [3] | Potency [4] | Potency [5] | Potency [6] | outcome [7] | outcome [8] | Potency [9] | outcome [10]

NC(=O)c1ncn([C@@H]2O[C@H](CO)[C@@H](O)[C@H]2O)c1O
inactive: Potency [1] | Potency [2] | Potency [3] | Potency [4] | Potency [5] | Potency [6] | outcome [7] | outcome [8] | Potency [9] | outcome [10]

CC(C)=CCC/C(C)=C/C(=O)O
inactive: Potency [1] | Potency [2] | Potency [3] | Potency [4] | Potency [5] | Potency [6] | outcome [7] | outcome [8] | Potency [9] | outcome [10]

O=C(O)c1ccc[n+]([O-])c1
inactive: Potency [1] | Potency [2] | Potency [3] | Potency [4] | Potency [5] | Potency [6] | outcome [7] | outcome [8] | Potency [9] | outcome [10]

CCC(=O)/C=C/c1ccc(OC)cc1
inactive: Potency [1] | Potency [2] | Potency [3] | Potency [4] | Potency [5] | Potency [6] | outcome [7] | outcome [8] | Potency [9] | outcome [10]

CN(C)CCn1nnnc1SCC1=C(C(=O)O)N2C(=O)[C@@H](NC(=O)Cc3csc(N)n3)[C@H]2SC1
inactive: Potency [1] | Potency [2] | Potency [3] | Potency [4] | Potency [5] | Potency [6] | fluorescence, relative to Rose Bengal [7] -0.434% [at 18.6 µM] | fluorescence, % of fluorescein control [8] -0.0016% [at 18.6 µM] | fluorescence, % of triamterene [9] 0.477% [at 18.6 µM] | fluorescence, % of fluorescent control [10] -0.137% [at 18.6 µM]

CC(C)(C)OC(=O)N1C[C@@H](F)C[C@H]1C(=O)O
inactive: Potency [1] | Potency [2] | Potency [3] | Potency [4] | Potency [5] | Potency [6] | outcome [7] | outcome [8] | Potency [9] | outcome [10]

Reference: PubChem BioAssay (Tox21)
